Outcome and AC50 data for 31 compounds are collected here from PubChem BioAssay (EPA / NIEHS).

For test [1], the target named is Bile acid receptor (Homo sapiens) (UniProt Q96RI1). Nature of the test: ATG_FXR_TRANS: Attagene TRANS-FACTORIAL HepG2 Assay for Farnesoid X Receptor (FXR) (AID 2282979).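 Also: hits raise reporter mRNA above DMSO so AC50 marks FXR activation.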 The following applies: HepG2 Attagene TRANS FXR-GAL4 reporter transcription. A digest of the protocol: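 After 24 h chemical treatment of transfected HepG2 cells, GAL4-UAS reporter transcripts driven by an exogenous FXR-GAL4 fusion were measured by RT-PCR and capillary electrophoresis. Increases over DMSO were fitted.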
Chain of Bile acid receptor (Homo sapiens) (Q96RI1 whole entry, looked up, the tested form may be a part): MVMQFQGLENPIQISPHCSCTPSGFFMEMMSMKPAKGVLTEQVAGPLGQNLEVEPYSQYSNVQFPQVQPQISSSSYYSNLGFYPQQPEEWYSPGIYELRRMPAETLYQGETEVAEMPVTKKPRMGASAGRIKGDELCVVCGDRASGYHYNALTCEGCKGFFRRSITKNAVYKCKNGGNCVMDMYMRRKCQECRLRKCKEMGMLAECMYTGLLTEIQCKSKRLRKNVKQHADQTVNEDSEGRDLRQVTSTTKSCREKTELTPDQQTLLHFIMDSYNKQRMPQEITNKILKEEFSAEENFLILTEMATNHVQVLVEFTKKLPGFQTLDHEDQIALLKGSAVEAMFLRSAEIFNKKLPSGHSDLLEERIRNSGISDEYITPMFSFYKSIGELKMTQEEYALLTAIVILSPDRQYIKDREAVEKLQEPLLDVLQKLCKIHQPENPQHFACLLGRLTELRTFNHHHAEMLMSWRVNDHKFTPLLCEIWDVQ

Test [2] can be described thus: ATG_M_06_TRANS: Attagene TRANS-FACTORIAL HepG2 Assay for M06 Transcription Factor (Internal Marker) (AID 2282983).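 Also: reporter transcript level by RT-PCR then capillary electrophoresis fluorescence.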 The following applies: HepG2 Attagene TRANS M06 internal marker reporter. The method in brief:
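Multi-reporter-transfected HepG2, 24 h treatment; reporter transcripts quantified via RT-PCR, primer-extension labelling and CE. DMSO-normalized gain-of-signal fit.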

Test [3] in a line: ATG_M_32_TRANS: Attagene TRANS-FACTORIAL HepG2 Assay for M32 Transcription Factor (Internal Marker) (AID 2282984).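 Also: transcript level of a background control reporter unit measured by RT-PCR and capillary electrophoresis.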 The following applies: HepG2 Attagene TRANS M32 internal marker reporter. A digest of the protocol:
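Cell-based TRANS-format assay in HepG2: exogenous chimeric GAL4 reporter units transiently expressed, compounds applied 24 h. Reporter mRNA detected by RT-PCR plus capillary electrophoresis; this readout is an internal background marker.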

Test [4] concerns the target Transcriptional activator Myb (Homo sapiens) (UniProt P10242). The experiment in a line: ATG_Myb_CIS: Attagene CIS-FACTORIAL HepG2 Assay for human Myeloblastosis (Myb) Proto-Oncogene Transcription Factor (AID 2282986; active = hit-call score of the fitted dose curve at least 0.9, where 1 is the maximum; inactive = score below 0.9). The following applies: HepG2 Attagene CIS-FACTORIAL Myb reporter transcription; actives raise or lower the signal. A digest of the protocol: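 Steps: transfect HepG2 with cis-regulated reporter units; dose with chemical for 24 h; isolate RNA, reverse-transcribe, PCR-amplify and FAM-label reporter sequences; digest with HpaI; resolve by capillary electrophoresis. Activity fitted in both directions relative to DMSO.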

Test [5] has as its target Oxysterols receptor LXR-alpha (Homo sapiens) (UniProt Q13133). The experiment in a line: ATG_LXRa_TRANS: Attagene TRANS-FACTORIAL HepG2 Assay for human Liver X Receptor alpha (LXRa) (AID 2282980). The following applies: HepG2 Attagene TRANS reporter, LXRa transactivation. A digest of the protocol: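 In this multiplexed TRANS system, compounds act on HepG2 cells carrying GAL4-UAS reporter units and a receptor-GAL4 fusion for 24 h. Induced reporter RNA is amplified, fluorescently labelled and sized by capillary electrophoresis, with DMSO as baseline.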

In test [6] the target is Oxysterols receptor LXR-beta (Homo sapiens) (UniProt P55055). Nature of the test: ATG_LXRb_TRANS: Attagene TRANS-FACTORIAL HepG2 Assay for human Liver X Receptor beta (LXRb) (AID 2282981). The following applies: HepG2 Attagene TRANS GAL4-LXRb reporter, mRNA. A digest of the protocol: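 After 24 h of chemical treatment, transfected HepG2 cells yield total RNA; reporter cDNA is PCR-amplified, FAM-labelled, HpaI-cut and run on capillary electrophoresis. Signal reflects chimeric LXRb-Gal4 activity on GAL4-UAS reporters.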
Chain of Oxysterols receptor LXR-beta (Homo sapiens) (P55055 whole entry, looked up, the tested form may be a part): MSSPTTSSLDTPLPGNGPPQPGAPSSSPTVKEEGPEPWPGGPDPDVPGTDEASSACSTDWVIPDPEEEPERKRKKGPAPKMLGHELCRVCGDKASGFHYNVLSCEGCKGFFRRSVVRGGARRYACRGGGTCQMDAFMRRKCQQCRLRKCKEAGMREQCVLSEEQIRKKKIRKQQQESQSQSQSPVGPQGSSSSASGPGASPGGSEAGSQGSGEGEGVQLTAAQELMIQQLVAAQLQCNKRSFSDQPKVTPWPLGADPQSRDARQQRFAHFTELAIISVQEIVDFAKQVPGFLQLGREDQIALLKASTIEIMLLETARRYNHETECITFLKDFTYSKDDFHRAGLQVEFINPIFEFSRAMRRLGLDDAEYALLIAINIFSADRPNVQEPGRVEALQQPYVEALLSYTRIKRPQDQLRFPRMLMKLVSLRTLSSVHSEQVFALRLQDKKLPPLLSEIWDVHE

In test [7] the target is Nuclear receptor subfamily 4 group A member 2 (Homo sapiens) (UniProt P43354). The experiment in a line: ATG_NURR1_TRANS: Attagene TRANS-FACTORIAL HepG2 Assay for human Nuclear Receptor Related Protein 1 (NURR1) (AID 2282985). To be noted: HepG2 Attagene TRANS reporter, mRNA readout. The method in brief:
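Measures transcriptional activation by an exogenous NR-Gal4 chimera in transfected HepG2 liver cells. After 24 h, reporter RNA is reverse-transcribed, amplified and resolved by capillary electrophoresis; DMSO defines baseline.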

Test [8] has as its target Nuclear respiratory factor 1 (Homo sapiens) (UniProt Q16656). The experiment in a line: ATG_NRF1_CIS: Attagene CIS-FACTORIAL HepG2 Assay for human Nuclear Respiratory Factor 1 (NRF1) Orphan Gene (AID 2282987; active = hit-call score of the fitted dose curve at least 0.9, where 1 is the maximum; inactive = score below 0.9). To be noted: HepG2 NRF1 cis-element reporter, Attagene multiplex; actives raise or lower the signal. The method in brief: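 Fluorescence intensity of labelled reporter cDNA fragments, resolved by capillary electrophoresis, served as readout for NRF1 cis-element activity. Transiently transfected HepG2 cells were dosed for 24 hours; activity in either direction was fitted against DMSO negative control.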

For test [9], the target named is Hepatocyte nuclear factor 4-alpha (Homo sapiens) (UniProt P41235). The experiment in a line: ATG_HNF4a_TRANS: Attagene TRANS-FACTORIAL HepG2 Assay for human Hepatocyte Nuclear Factor 4 alpha (HNF4a) (AID 2282982). The following applies: HepG2 HNF4a transactivation reporter, mRNA readout. The method in brief:
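Multiplexed reporter assay: transfected HepG2, 24 h exposure, total RNA → oligo(dT) RT → PCR → 6-FAM extension → HpaI digest → CE fluorescence. DMSO = negative control.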

Results filed as inconclusive are left out. Active and inactive are the calls of the source. The calls were made as follows, unless noted: active = hit-call score of the fitted dose curve at least 0.9, where 1 is the maximum; inconclusive = response in the unintended direction; inactive = score below 0.9.

Chain of Oxysterols receptor LXR-alpha (Homo sapiens) (Q13133 whole entry, looked up, the tested form may be a part): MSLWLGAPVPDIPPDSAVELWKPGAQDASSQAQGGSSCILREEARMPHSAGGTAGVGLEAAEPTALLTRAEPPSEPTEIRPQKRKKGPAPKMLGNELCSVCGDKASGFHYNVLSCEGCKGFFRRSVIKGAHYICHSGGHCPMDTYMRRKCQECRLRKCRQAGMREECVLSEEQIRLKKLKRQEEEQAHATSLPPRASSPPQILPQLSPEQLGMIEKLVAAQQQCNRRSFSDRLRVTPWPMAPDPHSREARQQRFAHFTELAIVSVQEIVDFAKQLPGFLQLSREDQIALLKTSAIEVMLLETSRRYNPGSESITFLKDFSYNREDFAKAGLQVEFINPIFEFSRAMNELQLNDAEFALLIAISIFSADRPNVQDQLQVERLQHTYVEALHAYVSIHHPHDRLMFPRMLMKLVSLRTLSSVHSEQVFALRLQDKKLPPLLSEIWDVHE
Chain of Hepatocyte nuclear factor 4-alpha (Homo sapiens) (P41235 whole entry, looked up): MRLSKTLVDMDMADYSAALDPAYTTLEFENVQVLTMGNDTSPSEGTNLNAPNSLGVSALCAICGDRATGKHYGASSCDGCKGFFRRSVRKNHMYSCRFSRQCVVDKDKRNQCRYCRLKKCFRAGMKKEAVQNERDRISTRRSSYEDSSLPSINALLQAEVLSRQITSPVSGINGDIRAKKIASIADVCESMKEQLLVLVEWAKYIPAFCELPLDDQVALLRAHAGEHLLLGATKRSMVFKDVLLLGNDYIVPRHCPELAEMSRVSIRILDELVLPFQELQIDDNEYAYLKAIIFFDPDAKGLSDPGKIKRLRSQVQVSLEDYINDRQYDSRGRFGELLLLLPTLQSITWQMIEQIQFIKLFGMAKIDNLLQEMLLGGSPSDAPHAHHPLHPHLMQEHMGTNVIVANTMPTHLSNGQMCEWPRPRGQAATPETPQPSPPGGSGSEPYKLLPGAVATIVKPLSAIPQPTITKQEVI
Chain of Nuclear receptor subfamily 4 group A member 2 (Homo sapiens) (P43354 whole entry, looked up, the tested form may be a part): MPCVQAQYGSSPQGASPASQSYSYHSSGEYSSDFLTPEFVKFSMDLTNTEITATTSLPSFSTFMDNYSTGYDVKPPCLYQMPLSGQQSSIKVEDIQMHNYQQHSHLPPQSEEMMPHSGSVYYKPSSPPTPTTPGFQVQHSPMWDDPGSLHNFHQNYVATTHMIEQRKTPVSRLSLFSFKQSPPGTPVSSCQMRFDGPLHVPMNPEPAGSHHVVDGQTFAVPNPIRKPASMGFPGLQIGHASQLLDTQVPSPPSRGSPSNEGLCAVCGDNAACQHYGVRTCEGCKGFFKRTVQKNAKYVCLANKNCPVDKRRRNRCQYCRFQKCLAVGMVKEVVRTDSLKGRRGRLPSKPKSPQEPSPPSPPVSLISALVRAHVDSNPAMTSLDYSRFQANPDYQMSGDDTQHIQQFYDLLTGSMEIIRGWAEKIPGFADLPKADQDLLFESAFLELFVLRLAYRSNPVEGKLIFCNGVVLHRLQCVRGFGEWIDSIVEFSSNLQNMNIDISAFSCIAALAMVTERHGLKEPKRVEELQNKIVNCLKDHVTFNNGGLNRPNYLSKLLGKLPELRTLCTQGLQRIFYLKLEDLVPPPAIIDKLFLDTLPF
Chain of Transcriptional activator Myb (Homo sapiens) (P10242 whole entry, looked up): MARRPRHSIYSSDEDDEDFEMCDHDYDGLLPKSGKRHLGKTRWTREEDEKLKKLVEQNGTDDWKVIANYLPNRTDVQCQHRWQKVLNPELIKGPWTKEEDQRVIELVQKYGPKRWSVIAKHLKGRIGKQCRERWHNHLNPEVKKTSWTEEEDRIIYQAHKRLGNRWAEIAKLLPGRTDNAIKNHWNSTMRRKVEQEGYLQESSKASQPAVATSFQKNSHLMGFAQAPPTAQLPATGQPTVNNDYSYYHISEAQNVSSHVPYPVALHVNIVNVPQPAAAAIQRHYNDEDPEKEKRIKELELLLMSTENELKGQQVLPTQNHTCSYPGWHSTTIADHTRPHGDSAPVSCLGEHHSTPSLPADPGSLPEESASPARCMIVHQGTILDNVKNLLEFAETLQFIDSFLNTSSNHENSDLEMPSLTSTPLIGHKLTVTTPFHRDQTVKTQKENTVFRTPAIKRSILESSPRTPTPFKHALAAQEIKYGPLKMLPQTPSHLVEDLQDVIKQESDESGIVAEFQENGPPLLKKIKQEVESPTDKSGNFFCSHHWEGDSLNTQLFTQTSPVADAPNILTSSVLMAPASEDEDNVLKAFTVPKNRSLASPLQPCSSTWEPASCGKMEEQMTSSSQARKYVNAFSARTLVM
Chain of Nuclear respiratory factor 1 (Homo sapiens) (Q16656 whole entry, looked up, the tested form may be a part): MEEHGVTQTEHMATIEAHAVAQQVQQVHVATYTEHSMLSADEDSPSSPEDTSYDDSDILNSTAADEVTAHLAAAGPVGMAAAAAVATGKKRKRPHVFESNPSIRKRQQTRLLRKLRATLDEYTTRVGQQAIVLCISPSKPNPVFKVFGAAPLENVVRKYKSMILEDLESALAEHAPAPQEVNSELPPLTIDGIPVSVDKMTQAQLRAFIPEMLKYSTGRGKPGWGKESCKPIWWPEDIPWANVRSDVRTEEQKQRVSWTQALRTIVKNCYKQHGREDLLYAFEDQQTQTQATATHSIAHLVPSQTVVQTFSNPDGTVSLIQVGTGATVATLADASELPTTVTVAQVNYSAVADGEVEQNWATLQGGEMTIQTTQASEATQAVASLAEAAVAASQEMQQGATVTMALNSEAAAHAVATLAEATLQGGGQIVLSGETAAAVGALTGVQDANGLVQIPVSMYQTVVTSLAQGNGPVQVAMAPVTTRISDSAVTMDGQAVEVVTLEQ

Consider `O=C(O)COCCN1CCN(C(c2ccccc2)c2ccc(Cl)cc2)CC1` (centres undefined), for which the compound was classed as inactive in test [1], in [2], in [3] and in test [4].
`CC(=O)O[C@]1(C(C)=O)CC[C@H]2[C@@H]3C[C@H](C)C4=CC(=O)CC[C@]4(C)[C@H]3CC[C@@]21C`: the compound was called inactive in test [1], in test [5], in test [6], in test [2], in test [4] and in test [8]. Moreover, the AC50 in [7] was 16.8 µM (active).
With `Cc1ccc(Nc2ccc(O)c3c2C(=O)c2ccccc2C3=O)cc1`, the compound was called inactive in [1], in [5], in test [6], in [3], in [4] and in [8].
Turning to `CC(=O)Nc1ccc(C)cc1C`, the outcome in test [1], in [9], in test [3], in [4] and in test [8] was inactive.
Turning to `CCCCC/C=C/C=C/C=O`, the outcome in [1], in [5], in test [2], in [3], in test [7] and in test [4] was inactive. In addition, in test [8], the call was inactive.
With `CCCC(=O)C(C)=O`, the compound was called inactive in [1], in test [2], in test [4] and in test [8].
As for `Cc1ncc([N+](=O)[O-])n1C`, the compound was called inactive in [1], in [6], in test [7], in test [4] and in test [8].
As to `O=P(c1ccccc1)(c1ccccc1)c1ccccc1`, the outcome in test [1], in test [2], in [3], in test [7], in [4] and in test [8] was inactive.
As to `CCCCCCCCCCCCCC(=O)O`, the compound was classed as inactive in test [1], in test [9], in test [2], in test [3], in test [7] and in [4]. Moreover, the result in test [8] was inactive.
Take `COc1ccc(OC)c(OC)c1`: the result in test [1], in test [9], in [2], in test [3], in test [4] and in [8] was inactive.
Regarding `OCc1cccnc1`, the result in test [1], in test [9], in [3], in [7], in test [4] and in [8] was inactive.
Regarding `CCCCCCCCCCCCCCCCCC(=O)OCC(CC)CCCC` (centres undefined), the outcome in test [5], in test [6], in test [9], in test [2], in [3] and in test [7] was inactive. Besides, the outcome in test [4] and in test [8] was inactive.
For `CC(C)(Oc1ccc(CCNC(=O)c2ccc(Cl)cc2)cc1)C(=O)O`, the result in test [1], in [6], in test [9], in test [2], in test [3] and in [4] was inactive. Moreover, the compound was classed as inactive in test [8].
Regarding `CCN(CC)c1ccc2c(-c3ccccc3C(=O)O)c3ccc(=[N+](CC)CC)cc-3oc2c1`, the outcome in test [1], in test [3], in test [4] and in test [8] was inactive.
In the case of `OCCN1CCNCC1`, the compound was classed as inactive in test [1], in test [6], in [9], in [2], in test [7] and in test [4]. Moreover, in test [8], the call was inactive.
Turning to `CCCCCCCCCOC(C)=O`, the compound was classed as inactive in test [1], in test [3], in test [7], in test [4] and in test [8].
Regarding `CC(=O)OCCC(C)CC(C)(C)C` (centres undefined), the compound was called inactive in test [1], in [2], in test [7], in test [4] and in test [8].
For `Cc1ccc2sc3cccc(C)c3c2c1`, the compound was called inactive in test [1], in test [9], in [2], in test [4] and in test [8].
As to `CNC(=O)Oc1ccc2c(c1)[C@]1(C)CCN(C)[C@@H]1N2C`, the outcome in test [1], in test [3], in test [7], in test [4] and in [8] was inactive.
Regarding `c1ccc2sc(SN(C3CCCCC3)C3CCCCC3)nc2c1`, the compound was classed as inactive in [1], in test [5], in test [9], in test [7], in test [4] and in test [8].
Turning to `C=CCOC(=O)CCC1CCCCC1`, the outcome in test [1], in test [5], in test [9], in [2], in test [3] and in test [7] was inactive. The compound was called inactive in test [4] and in test [8].
Turning to `CCCCO`, the outcome in [1], in test [9], in test [3], in test [4] and in test [8] was inactive.
As to `C=CC(=O)NCOCC(C)C`, the call in [1], in test [9], in test [2], in test [3], in test [7] and in test [4] was inactive. For the same compound, in test [8], the call was inactive.
As for `NC(=O)c1ccccc1Cl`, the outcome in [1], in [5], in test [3], in test [7], in test [4] and in test [8] was inactive.
Take `Clc1ccc2c(c1)C(N1CCNCC1)=Nc1ccccc1O2`: the AC50 in [5] was 44.4 µM (active). Moreover, the compound was called inactive in test [6], in [9], in test [2], in test [3], in [7] and in [4]. The result in [8] was inactive.
For `C=C[C@@H](C)CCC=C(C)C`, the call in test [5], in test [6], in test [2], in [3], in test [7] and in test [4] was inactive. For the same compound, in [8], the compound was called inactive.
With `CC(=O)c1c(C)cc(C(C)(C)C)cc1C`, the call in test [5], in test [6], in [9], in test [2], in [7] and in test [4] was inactive. Moreover, in [8], the compound was called inactive.
Regarding `CC(C)C(C)(C)C(C)(C)C(C)(C)S`, the result in [5], in [6], in test [9], in test [2], in [7] and in test [4] was inactive. Further, in test [8], the outcome was inactive.
With `CC(CN1c2ccccc2Sc2ccccc21)N(C)C` (centres undefined), the call in [5], in test [6], in test [9], in [7], in [4] and in test [8] was inactive.
As to `O=C(OCc1ccccc1)C(=O)OCc1ccccc1`, the outcome in test [5], in test [6], in test [9], in test [2], in test [3] and in test [4] was inactive. The outcome in [8] was inactive.
Turning to `C=C(C)[C@@H]1CCC2=CC(=O)C[C@@H](C)[C@]2(C)C1`, the compound was called inactive in test [5], in [6], in test [2], in test [3], in test [4] and in [8].

For orientation: AC50 means the concentration at which the activity in the assay is half-maximal.
